Assay results taken from PubChem BioAssay (NCI).
About 79,000 compounds went through this panel and 15% of them were active in at least one assay; those are over-represented in the sample as a whole. The source made the active and inactive calls. Rule as the data show it: active = growth inhibition above about 70%; inactive = the rest.

Assay: NCI Yeast Anticancer Drug Screen. Data for the sgs1 strain (AID 173);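 also: 0% = growth of vehicle-only control cultures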
Details: S. cerevisiae sgs1 mutant, at 1.2 µM, stronger effect = higher value
In short: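 Yeast mutant strains carrying defined defects in DNA damage repair or cell cycle control were exposed to test compounds. Growth inhibition was scored against vehicle-treated controls.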
With `O=C1/C(=C/c2ccccc2)CCCC1CN1CCCCC1` (stereo unspecified) the growth inhibition was 29% (inactive).
In the case of `C#CCN(Cc1ccc2nc(N)[nH]c(=O)c2c1)c1ccc(C(=O)NC(CCC(=O)O)C(=O)O)cc1` (stereo unspecified), the growth inhibition is reported as 24% (inactive).
For `CCOC1(c2cccc([N+](=O)[O-])c2)c2ccccc2Oc2ccccc21`, the growth inhibition was -1% (inactive).
With `O=C(O)CNC(=S)Nc1ccccc1` the growth inhibition was -55% (inactive).
For `N/C(=N/N=C/c1cc(Br)cc(Br)c1O)NO`, the growth inhibition was -35% (inactive).
With `C[Si](C)(C)/C=C/CCNC(C#N)c1ccccc1` (stereo unspecified) the growth inhibition was -19% (inactive).
For `CC1=C(C(=O)NCc2ccccc2)C(c2ccccc2)C(C(=O)NCc2ccccc2)=C(C)N1`, the growth inhibition was -1% (inactive).
With `CCOC(=O)C(Br)C(Br)c1ccccc1Cl` (stereo unspecified) the growth inhibition was 10% (inactive).
In the case of `CCOC(=O)C1=C(C)NC(C)=C(C(=O)OCCNC(=O)c2ccc(N=[N+]=[N-])cc2)C1c1ccccc1C(F)(F)F` (stereo unspecified), the growth inhibition is reported as 1% (inactive).
For `Cc1cc(C)c(NC(=S)NC(=O)c2ccccc2)cc1C`, the growth inhibition was -62% (inactive).
In the case of `CNCCCNc1c2ccccc2nc2cccc([N+](=O)[O-])c12`, the growth inhibition is reported as 67% (inactive).
In the case of `COc1c(O)c(C=O)c(Br)c(C=O)c1O`, the growth inhibition is reported as -2% (inactive).
For `Cc1c(C)c(C)c(CSC(=N)N)c(C)c1C`, the growth inhibition was -51% (inactive).
In the case of `O=C(CSC(=S)N1CCCCC1)Nc1nc2c(s1)CCCC2`, the growth inhibition is reported as 22% (inactive).
With `CNC(=O)OCc1c(COC(=O)NC)c(-c2ccc(Cl)cc2)n2c1CCC2` the growth inhibition was -11% (inactive).
In the case of `CC(=O)OC1CC2C(C)(C)C(=O)C=C[C@]2(C)C2CCC3(C)C(=CCC3[C@H](CO)C[C@H](O)C(=O)C(C)(C)O)[C@]12C` (stereo partly specified), the growth inhibition is reported as -34% (inactive).
